# This excerpt belongs to a sample that is enriched for hits.
# 12-LOX inh – blocks human arachidonate 12S-lipoxygenase | P18054 | purified 12hLO, xylenol orange hydroperoxide absorbance | Potency, µM (top dose mostly 108 µM), for the others: at the top dose activity change, negative = inhibition, most hits filed as inhibitors | 1.1% of 580,000 active | AID 1671190; also: potency is read from the fitted curve at half-maximal effect
# Target sequence (P18054 whole entry, looked up): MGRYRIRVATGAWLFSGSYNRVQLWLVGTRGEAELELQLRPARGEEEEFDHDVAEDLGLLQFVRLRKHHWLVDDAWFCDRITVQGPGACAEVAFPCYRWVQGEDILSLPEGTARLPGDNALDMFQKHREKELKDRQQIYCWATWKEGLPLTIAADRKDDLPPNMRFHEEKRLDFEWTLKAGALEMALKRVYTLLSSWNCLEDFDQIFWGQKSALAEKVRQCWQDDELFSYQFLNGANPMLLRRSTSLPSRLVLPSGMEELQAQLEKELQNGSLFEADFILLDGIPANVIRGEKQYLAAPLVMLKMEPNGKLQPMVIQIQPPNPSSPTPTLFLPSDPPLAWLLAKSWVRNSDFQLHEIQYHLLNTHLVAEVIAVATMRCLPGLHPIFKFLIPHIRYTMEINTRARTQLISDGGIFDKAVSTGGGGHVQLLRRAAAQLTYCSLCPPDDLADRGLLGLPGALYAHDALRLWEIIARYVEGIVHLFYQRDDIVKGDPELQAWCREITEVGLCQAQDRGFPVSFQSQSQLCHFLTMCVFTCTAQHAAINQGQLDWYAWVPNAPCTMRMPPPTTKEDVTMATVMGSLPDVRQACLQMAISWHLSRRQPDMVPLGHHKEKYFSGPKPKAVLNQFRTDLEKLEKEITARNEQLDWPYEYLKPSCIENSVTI
#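 Purified human 12hLO at 150 nM in 25 mM Hepes, 0.01% Triton X-100, pH 7.0, preincubated 15 min at room temperature with compound. Reaction started with 40 uM arachidonic acid, 30 min at room temperature. Hydroperoxide measured by Fe-xylenol orange, 573/405 nm absorbance ratio.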
# HT1080NT lethal – kills 2HG-producing HT-1080-NT fibrosarcoma cells; Potency, µM (series often up to 46.1 µM), for the others: at the top dose activity, negative = less viability, most hits filed as cytotoxic; AID 686970; 1.6% of 360,000 active; HT-1080-NT fibrosarcoma viability, CellTiter-Glo ATP luminescence, 48 h;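 also: NT is the 2HG producing partner of a matched IDH1 knockdown line; potency is read from the fitted curve at half-maximal effect; 0% = DMSO-treated cells and -100% = media-only wells without cells; nearly all actives have a fitted effect of over 55% in size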
#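 HT-1080-NT; 750 cells/well; 5% FBS RPMI; 48 h compound, 37 degrees C; CellTiter-Glo luminescence; curve fitting and curve-class assignment.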
# IL-1B inflam inh – inhibitors of inflammasome signaling (IL-1 beta secretion) | 4.7% of 360,000 active | activity change, % at 57.5 µM | AID 743279 | THP-1 LPS/ATP IL-1B secretion, AlphaLISA, 16 h; active compounds read low; in the data active = activity change below about -50%; inconclusive = mostly about -30% to -49%
#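 Secreted IL-1B measured by AlphaLISA bead assay after 16 h compound exposure of THP-1 cells; compounds (final up to 57.5 uM) added 1 h before LPS (250 ng/mL) and ATP (1.25 mM) stimulation; lower signal means less secretion.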
# HT1080 IDH1KD tx – kills HT-1080 cells with IDH1 knockdown. HT-1080 IDH1 knockdown viability, ATP luminescence, 48 h. Potency, µM (doses to about 46.1 µM), for the others: at the highest dose activity, negative = toxicity, most hits filed as cytotoxic. 2% of 360,000 active;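 also: potency is read from the fitted curve at half-maximal effect; 0% = DMSO wells and -100% = cell-free medium wells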
#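 In this qHTS, HT-1080 cells depleted of IDH1 are exposed for 48 h at 37 °C to compound titrations. Toxicity is scored from CellTiter-Glo luminescence, with DMSO as full viability and medium alone as none.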
# TDP1 cell CPT – growth inhibition of DT40 Tdp1-/-;hTDP1 cells with camptothecin (screen for TDP1 inhibitors). chicken DT40 Tdp1-/-;hTDP1 cells + 20 nM CPT, ATP luminescence, 48 h. 12% of 420,000 active. Potency, µM (top dose mostly 46.2 µM), for the others: top-dose activity change, negative = growth inhibition, hits mostly inhibitors; also: potency is read from the fitted curve at half-maximal effect; nearly all actives have a fitted effect of over 55% in size
#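 Chicken DT40 Tdp1-/- cells stably complemented with human TDP1 were seeded at 400 cells/well in medium containing 20 nM camptothecin, exposed to pin-transferred compounds, and grown at 37 °C for at least 48 hr. Viability was read as ATP luminescence.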
# DT40 TDP1 no CPT – qHTS for Inhibitors of human tyrosyl-DNA phosphodiesterase 1 (TDP1): qHTS in cells in absence of CPT; DT40 Tdp1-/- hTDP1 cells, no CPT, ATP luminescence, 48 h; AID 686978, 2013; 15% of 420,000 active; Potency, µM (highest dose often 46.2 µM), for the others: at the highest dose activity change, negative = growth inhibition, usual class: inhibitors; also: potency is read from the fitted curve at half-maximal effect; nearly all actives have a fitted effect of over 55% in size
#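 Growth of hTDP1-complemented DT40 Tdp1-knockout cells is measured by ATP luminescence after at least 48 hr compound exposure at 37 °C, with DMSO substituting for the 20 nM CPT used in the parallel screen.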
# * marks the source's active call; other numbers are inactive results; ? = inconclusive; nt = no result given; [ ] = another dose, or the depositor's remark. Unless noted, calls follow the shape of the dose curve; as a rule, active = well fitted curve in the direction sought with a large enough effect; inconclusive = small, poorly fitted or top-dose-only effect, or another doubt; inactive = no such curve, though single readings can be large; an effect the other way counts as inactive or inconclusive. Unless noted, % is scaled to controls: 0 for no effect and ±100 for the full control effect.
SMILES,12-LOX inh,HT1080NT lethal,IL-1B inflam inh,HT1080 IDH1KD tx,TDP1 cell CPT,DT40 TDP1 no CPT
CCN(C(=O)COC(=O)c1cc2c(s1)CCC(C)C2)c1c(N)n(Cc2ccccc2)c(=O)[nH]c1=O (stereo not given),224%,-13%,-26,-3%,16µM*,?
Cc1ccccc1-c1nc2cc(NC(=O)C(C)C)ccc2o1,-4%,nt,nt,nt,nt,nt
COc1ccc(-c2coc3cc(OC(C)=O)ccc3c2=S)cc1,?,?,-1,?,26µM*,?
N#CC(C(=O)NCCc1ccccc1)c1nc2ccccc2nc1N1CCOCC1 (stereo not given),449%,19%,-8,11%,16µM*,?
O=C(/C=C/c1ccc2c(c1)OCO2)NCCSCc1cccc(Cl)c1,-18%,-25%,-7,?,-20%,-19%
CCC12CN3CC(CC)(CN(C1)C3c1ccc(C)cc1)C2=O (stereo not given),-2%,nt,nt,nt,nt,nt
CC(C)Cn1c(SCC(N)=O)nnc1-c1cccc(S(=O)(=O)N2CCOCC2)c1,375%,3%,-4,-2%,10%,0%
CCCN1C(=O)c2cc(C(=O)Nc3ccc(OC)cc3OC)ccc2C1Nc1ccc(OC)cc1OC (stereo not given),-1%,-1%,-13,2%,23µM*,?
Cc1ccc(C)c(NC(=O)CSc2n[nH]c(-c3ccccn3)n2)c1,0%,-21%,60,?,23µM*,18µM*
COCCn1c(C)cnc1CC1CCCN(Cc2ccc(F)cc2F)C1 (stereo not given),50%,nt,nt,nt,nt,nt
O=C(Cn1cnc2onc(-c3ccc(Cl)cc3)c2c1=O)Nc1ccc(F)cc1,45µM*,nt,nt,nt,?,?
CCN(CC)C(=O)c1ccc(-c2nnc3ccc(NC(=O)C4CC4)cn23)cc1,-1%,nt,nt,nt,nt,nt
CCOc1ccccc1NC(=O)c1cc(CC(C)C)oc1C,0%,7%,22,6%,23µM*,23µM*
CCOCc1nnc(NC(=O)C2CC(=O)N(CCc3c[nH]c4ccc(Cl)cc34)C2)s1 (stereo not given),3%,nt,nt,nt,nt,nt
COc1ccc(S(=O)(=O)n2cnc3cc(C)c(C)cc32)cc1C,-7%,?,-53*,0%,12µM*,?
CCOC(=O)COc1ccc2cc(-c3ccccc3)c(=O)oc2c1,41%,nt,nt,nt,nt,nt
CC(=O)Nc1ccc(Nc2cc(C)nc3c(-c4ccc(Cl)cc4)cnn23)cc1,41%,-12%,-7,?,18µM*,23µM*
CCN(C)C(=O)CCc1c(C)nn(-c2cccc(C)c2)c1Oc1ccc(F)cc1F,8%,nt,nt,nt,nt,nt
CCSc1nnc(CNC(=O)c2ccccc2F)n1-c1ccccc1OC,-20%,13%,5,2%,13%,1%
CCCCn1nnnc1C(c1ccccc1)N1CCN(c2ncccn2)CC1 (stereo not given),-5%,4%,-19,1%,?,21µM*
C=CCC[C@H](Cc1ccc(F)cc1)C(=O)OC[C@@H]1CCCN1C(=O)[C@@H](CC=C)CC(=O)NCCO,-9%,7%,6,-5%,?,21µM*
O=C(Nc1ccc(N2CCOCC2)cc1)c1ccc([N+](=O)[O-])o1,9%,7.3µM*,-96*,5.2µM*,5.2µM*,12µM*
N/C(Cc1ccc(Cl)cc1)=N\OC(=O)Cc1ccc([N+](=O)[O-])cc1,-16%,6%,-103*,5%,?,?
O=C(c1cccs1)N1CCN(C(=O)c2cccs2)C1=S,?,?,-95*,21µM*,5.8µM*,5.8µM*
Cc1ccsc1CN(C)C(=O)C(NC(=O)c1cccc(S(=O)(=O)N2CCOCC2)c1)C(C)C (stereo not given),-3%,-2%,0,-8%,12µM*,?
SMILES,12-LOX inh,HT1080NT lethal,IL-1B inflam inh,HT1080 IDH1KD tx,TDP1 cell CPT,DT40 TDP1 no CPT
O=C1Nc2cc(C(=O)NCCN3CCCCCC3)ccc2S/C1=C\c1ccccc1,?,?,-93*,?,13µM*,12µM*
O=C(CN1CCCc2nc(-c3ccccc3)ncc2C1=O)NCCCN1CCCC1=O,47%,nt,nt,nt,nt,nt
CCCN1C(=O)Cc2ccccc2C1C(=O)NCc1ccc(F)c(Cl)c1 (stereo not given),-26%,nt,nt,nt,nt,nt
CCN(c1ccc(NC(=O)COC(=O)/C=C/c2ccco2)cc1)C(C)C,2%,0%,-2,0%,26µM*,18µM*
Cc1cccc[n+]1CC(=O)Nc1ccc([N+](=O)[O-])cc1Cl,0%,-5%,11,?,?,-11%
O=C(Nc1ccc2c(c1)CN(Cc1ccccc1O)CC2)C1CCCO1 (stereo not given),2%,8%,12,5%,-12%,-13%
Cc1cc(OCc2cc(C(=O)N(C)C3CCOC3)no2)cc(C)c1Cl (stereo not given),3%,-5%,-18,-19%,16µM*,16µM*
Cc1cc2cc(CNC(=O)Cc3ccc([N+](=O)[O-])cc3)ccc2n1C,-21%,4%,12,15%,-7%,-14%
Cc1cccc(C(=O)N2CCCCCC2c2nc(C)no2)c1 (stereo not given),9%,nt,nt,nt,nt,nt
Cc1ccc(C)c(NS(=O)(=O)c2cc(C(=O)Nc3ccccc3-c3ccccc3)ccc2C)c1,-9%,?,?,?,?,?
Clc1ccc(-c2cc3ccccn3c2)cc1,4µM*,nt,nt,nt,nt,nt
Cc1ccccc1-c1nnc(NC(=O)Nc2ccccc2)s1,-16%,nt,nt,nt,nt,nt
Cc1ccc(O)c(NC(=S)NC(=O)Cc2ccc(Cl)cc2)c1,7%,?,86,?,?,?
COc1ccccc1-c1c(C(F)(F)F)oc2cc(OC(=O)c3ccccc3[N+](=O)[O-])ccc2c1=O,13%,-1%,-7,-1%,?,26µM*
Cc1nnc2n1CCC(N(C)C(=O)Cc1ccccc1F)CC2 (stereo not given),31%,nt,nt,nt,nt,nt
O=C1C=CC(n2cc(F)c(=O)[nH]c2=O)O1 (stereo not given),-6%,?,?,?,18µM*,?
CCOC(=O)N1CCC(NC(=O)c2ccc3c(c2)N=C(CC)c2ccccc2S3)CC1,5%,?,-22,?,?,?
COc1ccc(CCC(=O)NCc2ccccc2Cl)cc1OC,10%,1%,10,3%,-7%,3%
